We go through 26 sequences from paper doi:10.1101/2024.03.05.583629.

The target of the assay is pT7_6His-AlfaTag-HOXD13 (human, UniProt P35453 263-343). Kind of assay: PADIT-seq. The following applies: dsDNA, one strand shown.
Chain of pT7_6His-AlfaTag-HOXD13 (P35453 263-343): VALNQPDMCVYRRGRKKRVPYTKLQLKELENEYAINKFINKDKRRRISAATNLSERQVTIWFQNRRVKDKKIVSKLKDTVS
Take “CTCGAGGATATCAAGATCTGGCCTCGGCGCGTATGCGGGAACCTCTAGCTAGCCGACTCACTATAGGGATAATCGCCCTGAGCAAAGACC”: the binding signal was -1.09 ± 0.121 log2FC.

With “CTCGAGGATATCAAGATCTGGCCTCGGCGCTTTAAAAGGAACCTCTAGCTAGCCGACTCACTATAGGGATAATCGCCCTGAGCAAAGACC”, the binding signal is 1.94 ± 0.0663 log2FC.

“CTCGAGGATATCAAGATCTGGCCTCGGCGTTTTAGACGGAACCTCTAGCTAGCCGACTCACTATAGGGATAATCGCCCTGAGCAAAGACC” returned a binding signal of -0.509 ± 0.117 log2FC.

As for “CTCGAGGATATCAAGATCTGGCCTCGGCATTTTATTGGGAACCTCTAGCTAGCCGACTCACTATAGGGATAATCGCCCTGAGCAAAGACC”, the binding signal is 3.32 ± 0.0805 log2FC.

“CTCGAGGATATCAAGATCTGGCCTCGGCATTTTAACGGGAACCTCTAGCTAGCCGACTCACTATAGGGATAATCGCCCTGAGCAAAGACC” came in with a binding signal of 1.87 ± 0.0803 log2FC.

Sequence “CTCGAGGATATCAAGATCTGGCCTCGGCCCTATAAAAGGAACCTCTAGCTAGCCGACTCACTATAGGGATAATCGCCCTGAGCAAAGACC” registered a binding signal of 2.89 ± 0.0925 log2FC.

Turning to “CTCGAGGATATCAAGATCTGGCCTCGGCGTTTTAGGTGGAACCTCTAGCTAGCCGACTCACTATAGGGATAATCGCCCTGAGCAAAGACC”, the binding signal is -0.0193 ± 0.12 log2FC.

As to “CTCGAGGATATCAAGATCTGGCCTCGGCATTTTAGCTGGAACCTCTAGCTAGCCGACTCACTATAGGGATAATCGCCCTGAGCAAAGACC”, the binding signal was -0.225 ± 0.108 log2FC.

For the sequence “CTCGAGGATATCAAGATCTGGCCTCGGCTTTTTACTGGGAACCTCTAGCTAGCCGACTCACTATAGGGATAATCGCCCTGAGCAAAGACC”, the binding signal was determined as 2.73 ± 0.0875 log2FC.

In turn, “CTCGAGGATATCAAGATCTGGCCTCGGCTTCCTAAAAGGAACCTCTAGCTAGCCGACTCACTATAGGGATAATCGCCCTGAGCAAAGACC” had a binding signal of -0.635 ± 0.152 log2FC.

As to “CTCGAGGATATCAAGATCTGGCCTCGGCTAGATAAAAGGAACCTCTAGCTAGCCGACTCACTATAGGGATAATCGCCCTGAGCAAAGACC”, the binding signal was determined as 0.188 ± 0.107 log2FC.

The sequence “CTCGAGGATATCAAGATCTGGCCTCGGCAATTTAAAAGGAACCTCTAGCTAGCCGACTCACTATAGGGATAATCGCCCTGAGCAAAGACC” registered a binding signal of 2.32 ± 0.0729 log2FC.

“CTCGAGGATATCAAGATCTGGCCTCGGCAACTGGGCGGGAACCTCTAGCTAGCCGACTCACTATAGGGATAATCGCCCTGAGCAAAGACC” returned a binding signal of -0.923 ± 0.12 log2FC.

With “CTCGAGGATATCAAGATCTGGCCTCGGCTCCTTAAAAGGAACCTCTAGCTAGCCGACTCACTATAGGGATAATCGCCCTGAGCAAAGACC”, the binding signal came to 1.08 ± 0.104 log2FC.

In the case of “CTCGAGGATATCAAGATCTGGCCTCGGCTTTTTAATTGGAACCTCTAGCTAGCCGACTCACTATAGGGATAATCGCCCTGAGCAAAGACC”, the binding signal worked out at 2.41 ± 0.0904 log2FC.

As to “CTCGAGGATATCAAGATCTGGCCTCGGCGCGTGGCCAGGAACCTCTAGCTAGCCGACTCACTATAGGGATAATCGCCCTGAGCAAAGACC”, the binding signal was -1.04 ± 0.128 log2FC.

For “CTCGAGGATATCAAGATCTGGCCTCGGCCGCCCAGTTGGAACCTCTAGCTAGCCGACTCACTATAGGGATAATCGCCCTGAGCAAAGACC”, the binding signal was -0.996 ± 0.138 log2FC.

Take “CTCGAGGATATCAAGATCTGGCCTCGGCATTTTACATGGAACCTCTAGCTAGCCGACTCACTATAGGGATAATCGCCCTGAGCAAAGACC”: the binding signal worked out at 2.14 ± 0.0807 log2FC.

“CTCGAGGATATCAAGATCTGGCCTCGGCCGCGTAAAAGGAACCTCTAGCTAGCCGACTCACTATAGGGATAATCGCCCTGAGCAAAGACC” came in with a binding signal of 1.44 ± 0.0853 log2FC.

The sequence “CTCGAGGATATCAAGATCTGGCCTCGGCCTTTTAGCGGGAACCTCTAGCTAGCCGACTCACTATAGGGATAATCGCCCTGAGCAAAGACC” registered a binding signal of 0.142 ± 0.0994 log2FC.

“CTCGAGGATATCAAGATCTGGCCTCGGCTCAATAAAAGGAACCTCTAGCTAGCCGACTCACTATAGGGATAATCGCCCTGAGCAAAGACC” registered a binding signal of 2.74 ± 0.0786 log2FC.

“CTCGAGGATATCAAGATCTGGCCTCGGCCGCACCCGCGGAACCTCTAGCTAGCCGACTCACTATAGGGATAATCGCCCTGAGCAAAGACC” displayed a binding signal of -1.02 ± 0.126 log2FC.

Regarding “CTCGAGGATATCAAGATCTGGCCTCGGCATTTTAGAGGGAACCTCTAGCTAGCCGACTCACTATAGGGATAATCGCCCTGAGCAAAGACC”, the binding signal was 1.43 ± 0.0957 log2FC.

As to “CTCGAGGATATCAAGATCTGGCCTCGGCGGGCCACGCGGAACCTCTAGCTAGCCGACTCACTATAGGGATAATCGCCCTGAGCAAAGACC”, the binding signal was -1.1 ± 0.106 log2FC.

Turning to “CTCGAGGATATCAAGATCTGGCCTCGGCCTTTTATCTGGAACCTCTAGCTAGCCGACTCACTATAGGGATAATCGCCCTGAGCAAAGACC”, the binding signal is 0.811 ± 0.0782 log2FC.

“CTCGAGGATATCAAGATCTGGCCTCGGCCCTTGGGCGGGAACCTCTAGCTAGCCGACTCACTATAGGGATAATCGCCCTGAGCAAAGACC” returned a binding signal of -0.886 ± 0.123 log2FC.
